# How the values were obtained:
# PHD finger protein 12 = PHD finger protein 12 (UniProt Q96QT6); test: other; cross-linking mass spectrometry; other
# Histone deacetylase 2 = Histone deacetylase 2 (UniProt Q92769); test: cross-link between two proteins; cross-linking mass spectrometry
# Sequence of Histone deacetylase 2 (Q92769 whole entry): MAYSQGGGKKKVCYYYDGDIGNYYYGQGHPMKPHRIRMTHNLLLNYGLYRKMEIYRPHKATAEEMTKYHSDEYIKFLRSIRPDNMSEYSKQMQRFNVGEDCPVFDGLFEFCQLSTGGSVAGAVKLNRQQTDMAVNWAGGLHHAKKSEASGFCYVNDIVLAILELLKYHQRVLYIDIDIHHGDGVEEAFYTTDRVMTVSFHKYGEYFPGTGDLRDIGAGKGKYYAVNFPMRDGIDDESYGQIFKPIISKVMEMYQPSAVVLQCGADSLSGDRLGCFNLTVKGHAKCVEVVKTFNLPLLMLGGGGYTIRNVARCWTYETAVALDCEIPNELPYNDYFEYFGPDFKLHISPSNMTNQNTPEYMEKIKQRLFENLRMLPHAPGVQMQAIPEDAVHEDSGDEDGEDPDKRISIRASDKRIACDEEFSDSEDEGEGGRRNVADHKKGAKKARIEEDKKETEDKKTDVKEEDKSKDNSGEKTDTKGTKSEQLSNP
# Sequence of PHD finger protein 12 (Q96QT6 whole entry): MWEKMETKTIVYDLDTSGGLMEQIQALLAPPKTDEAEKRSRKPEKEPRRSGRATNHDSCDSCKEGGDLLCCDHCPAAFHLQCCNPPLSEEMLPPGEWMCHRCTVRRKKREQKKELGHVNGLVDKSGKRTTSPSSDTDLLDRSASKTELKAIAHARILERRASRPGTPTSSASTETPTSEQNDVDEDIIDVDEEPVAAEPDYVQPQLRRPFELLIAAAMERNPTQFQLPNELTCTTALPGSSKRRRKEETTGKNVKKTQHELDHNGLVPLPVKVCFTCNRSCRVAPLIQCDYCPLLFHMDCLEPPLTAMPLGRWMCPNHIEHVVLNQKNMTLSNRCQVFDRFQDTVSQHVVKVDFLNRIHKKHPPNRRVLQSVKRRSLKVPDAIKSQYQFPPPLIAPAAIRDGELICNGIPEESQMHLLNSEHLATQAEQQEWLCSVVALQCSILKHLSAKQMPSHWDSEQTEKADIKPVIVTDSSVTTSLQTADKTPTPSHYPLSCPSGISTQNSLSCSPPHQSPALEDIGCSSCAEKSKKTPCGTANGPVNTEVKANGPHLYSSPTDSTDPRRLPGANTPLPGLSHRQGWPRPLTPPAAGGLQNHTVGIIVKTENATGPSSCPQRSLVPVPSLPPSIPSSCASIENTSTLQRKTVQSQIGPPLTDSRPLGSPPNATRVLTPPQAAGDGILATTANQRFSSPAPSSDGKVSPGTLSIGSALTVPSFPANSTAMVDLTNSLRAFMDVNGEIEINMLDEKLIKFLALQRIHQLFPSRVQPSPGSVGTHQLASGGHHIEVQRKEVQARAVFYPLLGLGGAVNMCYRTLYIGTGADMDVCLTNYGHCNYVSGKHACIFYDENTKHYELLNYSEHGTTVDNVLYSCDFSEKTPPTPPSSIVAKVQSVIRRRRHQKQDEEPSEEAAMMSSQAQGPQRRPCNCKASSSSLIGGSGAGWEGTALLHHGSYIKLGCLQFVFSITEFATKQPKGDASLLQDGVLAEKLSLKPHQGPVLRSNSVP
substance,measurement,setting,value
"Paired amphipathic helix protein Sin3b, O75182",listed as a hit,PHD finger protein 12,yes
same,listed as a hit,Histone deacetylase 2,yes

# Reference: article PMC10156912
